For 21 molecules, outcome and AC50 results are on record in PubChem BioAssay (EPA / NIEHS).

Holding throughout (conditions): mRNA level, 48 h; actives raise or lower the signal
Read-out in assay [1]: Forkhead box O1 (FOXO1), FOXO1 (gene 2308)
Put plainly: LTEA_HepaRG_FOXO1: Life Technologies and Expression Analysis (LTEA) Assay for Forkhead box O1 (FOXO1) using HepaRG (AID 2283456). The method, boiled down: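 Using one lot of HepaRG hepatic cells kept in 0.5% DMSO, the team applied test chemicals in duplicate, half-log dilutions from 100 uM, for 48 h. Expression, normalised to ACTB/GAPDH/POLR2A, was compared with vehicle in either direction.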

Read-out in assay [2]: growth arrest and DNA damage 45 (GADD45A), GADD45A (gene 1647)
Kind of assay: LTEA_HepaRG_GADD45A: Life Technologies and Expression Analysis (LTEA) Assay for growth arrest and DNA damage 45 (GADD45A) using HepaRG (AID 2283458). A digest of the protocol: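 Transcript induction or loss, quantified by TaqMan qRT-PCR against three housekeeping genes, is the read-out. HepaRG cells received chemicals for 48 h across eight half-log concentrations from 100 uM in 0.5% DMSO; gain and loss fitted relative to DMSO.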

Read-out in assay [3]: Forkhead box O3 (FOXO3), FOXO3 (gene 2309)
Put plainly: LTEA_HepaRG_FOXO3: Life Technologies and Expression Analysis (LTEA) Assay for Forkhead box O3 (FOXO3) using HepaRG (AID 2283459). The method, boiled down: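 Gene-expression endpoint: FOXO3 transcript level by qRT-PCR in HepaRG cultures treated 48 h with chemicals up to 100 uM (half-log, 0.5% DMSO vehicle).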

Read-out in assay [4]: ABC Transporter (ABCB1), ABCB1 (gene 5243)
Kind of assay: LTEA_HepaRG_ABCB1: Life Technologies and Expression Analysis (LTEA) Assay for ABC Transporter (ABCB1) using HepaRG (AID 2283460). The method, boiled down:
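Human liver HepaRG line treated 48 h with up to 100 uM compound (eight half-log points, 0.5% DMSO); ABCB1 mRNA change fitted bidirectionally against DMSO controls.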

Read-out in assay [5]: ABC Transporter (ABCC3), ABCC3 (gene 8714)
Put plainly: LTEA_HepaRG_ABCC3: Life Technologies and Expression Analysis (LTEA) Assay for ABC Transporter (ABCC3) using HepaRG (AID 2283462). The method, boiled down:
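Human HepaRG, 48 h dosing, 8-pt half-log series from 100 uM, 0.5% DMSO vehicle, duplicates. ABCC3 mRNA by TaqMan qRT-PCR, housekeeping-normalized; bidirectional curve fit vs DMSO.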

Read-out in assay [6]: ABC Transporter (ABCB11), ABCB11 (gene 8647)
Kind of assay: LTEA_HepaRG_ABCB11: Life Technologies and Expression Analysis (LTEA) Assay for ABC Transporter (ABCB11) using HepaRG (AID 2283463). A digest of the protocol:
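Using HepaRG cultures held in 0.5% DMSO, chemicals were tested at half-log dilutions from 100 uM for 48 h. Induction or suppression of ABCB11 mRNA, normalized to ACTB, GAPDH and POLR2A, was fitted bidirectionally against vehicle.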

Read-out in assay [7]: ABC Transporter (ABCC2), ABCC2 (gene 1244)
Kind of assay: LTEA_HepaRG_ABCC2: Life Technologies and Expression Analysis (LTEA) Assay for ABC Transporter (ABCC2) using HepaRG (AID 2283464). A digest of the protocol:
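HepaRG, 48 h post-plating; serum-free induction medium; cpd 8-pt, 100 uM top, half-log, 0.5% DMSO, duplicate, 48 h. Readout: ABCC2 mRNA by qRT-PCR, norm. ACTB/GAPDH/POLR2A. Bidirectional fit vs DMSO baseline.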

Read-out in assay [8]: Broad substrate specificity ATP-binding cassette transporter ABCG2 (Homo sapiens) (UniProt Q9UNQ0)
Kind of assay: LTEA_HepaRG_ABCG2: Life Technologies and Expression Analysis (LTEA) Assay for ABC Transporter (ABCG2) using HepaRG (AID 2283465). A digest of the protocol:
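Gene expression of ABCG2 in HepaRG liver cells is quantified by qRT-PCR following 48 h exposure across an eight-point series topping at 100 uM. Values come from bidirectional fitting relative to DMSO vehicle.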

Read-out in assay [9]: growth arrest and DNA damage 45 (GADD45B), GADD45B (gene 4616)
Kind of assay: LTEA_HepaRG_GADD45B: Life Technologies and Expression Analysis (LTEA) Assay for growth arrest and DNA damage 45 (GADD45B) using HepaRG (AID 2283461). The method, boiled down: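 HepaRG, ~100,000 cells/well, 48 h plating; serum-free induction medium; cpd 100 uM top, half-log x8, 0.5% DMSO, duplicate, 48 h; lysis in RLT, RNA isolation, qRT-PCR; norm ACTB/GAPDH/POLR2A; bidirectional fit vs DMSO.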

Molecules are shown by their SMILES. Activity calls are given as the source filed them. How the source made its calls: active means hit-call score of the fitted dose curve at least 0.9, where 1 is the maximum; inactive means score below 0.9.

Sequence of Broad substrate specificity ATP-binding cassette transporter ABCG2 (Homo sapiens) (Q9UNQ0 whole entry, looked up): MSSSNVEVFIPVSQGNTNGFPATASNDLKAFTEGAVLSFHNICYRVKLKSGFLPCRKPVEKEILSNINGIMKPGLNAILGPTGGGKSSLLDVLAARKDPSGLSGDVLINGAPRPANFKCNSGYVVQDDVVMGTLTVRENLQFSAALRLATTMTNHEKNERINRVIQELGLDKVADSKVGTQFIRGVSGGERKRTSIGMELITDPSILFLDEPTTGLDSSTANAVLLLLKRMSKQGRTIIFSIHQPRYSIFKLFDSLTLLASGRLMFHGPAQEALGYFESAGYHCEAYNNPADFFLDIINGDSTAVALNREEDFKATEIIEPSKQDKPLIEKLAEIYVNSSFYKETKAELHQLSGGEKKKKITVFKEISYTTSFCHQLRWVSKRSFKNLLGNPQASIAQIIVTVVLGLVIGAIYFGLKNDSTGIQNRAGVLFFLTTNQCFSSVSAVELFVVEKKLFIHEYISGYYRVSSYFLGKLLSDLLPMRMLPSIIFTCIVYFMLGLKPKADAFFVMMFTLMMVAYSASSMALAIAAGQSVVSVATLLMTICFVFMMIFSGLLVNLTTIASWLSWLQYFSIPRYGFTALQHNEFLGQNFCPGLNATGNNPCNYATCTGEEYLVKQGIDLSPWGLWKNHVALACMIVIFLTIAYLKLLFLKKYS

A word on the AC50: it is the concentration at which the activity in the assay is half-maximal. Turning to `C[C@]12CC[C@@H]3c4ccc(O)cc4CC[C@H]3[C@@H]1CC[C@H]2O`, the result in [1], in [2], in assay [3], in assay [4], in [5] and in assay [7] was inactive. Moreover, the results for the AC50 in assay [6] and in [8] were 69 µM (active) and 5.42 µM (active), respectively.

On to `CCN(CC)C(=O)c1cc(S(=O)(=O)Cc2ccccc2)c(N2CCC(c3ccccc3)CC2)cc1N(CC)CCN(C)C`, for which the molecule was called inactive in assay [1], in assay [2], in assay [3], in assay [6] and in assay [8]. Besides, the figures for the AC50 in assay [4] and in assay [7] were 35.1 µM (active) and 30.8 µM (active), respectively.

For `Oc1ccccc1`, the result in assay [1], in [2], in [3], in assay [4], in assay [5] and in assay [6] was inactive. For the same molecule, the outcome in [7] and in assay [8] was inactive.

In the case of `O=C(O)Cc1cc(I)c(Oc2ccc(O)c(I)c2)c(I)c1`, the AC50 in assay [1] was 50 µM (active); in assay [2] it was 94.5 µM (active); in [6], 20.2 µM (active); in assay [8], 73.1 µM (active). Moreover, the call in [3], in [4] and in assay [7] was inactive.

As to `CC(C)(c1cc(Br)c(O)c(Br)c1)c1cc(Br)c(O)c(Br)c1`, the outcome in assay [1], in [2], in assay [4], in assay [7] and in assay [8] was inactive. For the same molecule, the figures for the AC50 in assay [3] and in assay [6] were 89.2 µM (active) and 9.94 µM (active), respectively.

With `O=C1c2ccccc2C(=O)N1CCc1noc(-c2ccc(CN3CCCCCC3)s2)n1`, the call in assay [1], in assay [2], in assay [3], in assay [4], in assay [6] and in [7] was inactive. In addition, the call in assay [8] was inactive.

On to `CN(C)C(=O)C1(N2CCCCC2)CCN(CC[C@@]2(c3ccc(Cl)c(Cl)c3)CN(C(=O)c3ccccc3)CCO2)CC1`, for which the AC50 in assay [1] was 47.2 µM (active); in assay [4], 23.4 µM (active); in assay [9], 29 µM (active); in [6], 26 µM (active); in [7], 23.7 µM (active). Moreover, the result in [2], in assay [3] and in assay [8] was inactive.

`CCCOC(=O)c1cc(O)c(O)c(O)c1`: the result in assay [1], in assay [2], in assay [3] and in [6] was inactive. The concentration at half-maximal activity (AC50) in assay [4] is 4.06 µM (active); in [7] it was 6.03 µM (active); in assay [8], 4.97 µM (active).

With `NCc1cccc(C2CCN(C(=O)c3ccc(C#Cc4ccccc4F)o3)CC2)c1`, the call in assay [1], in assay [3], in [5] and in [8] was inactive. The AC50 in assay [2] was 78.9 µM (active); in assay [4], 50 µM (active); in [6], 78 µM (active); in [7] it was 90.6 µM (active).

Regarding `OC12N=C(c3ccccc3)SC1Cc1cc(Cl)ccc12` (stereo not drawn), the molecule was called inactive in assay [1], in [2] and in assay [7]. Besides, the AC50 is 4.85 µM (active) in [3], 17 µM (active) in [4], 16.7 µM (active) in assay [6] and 16.7 µM (active) in assay [8].

Take `Cc1cccc2ccccc12`: the molecule was called inactive in [1], in assay [2], in assay [3], in assay [4], in [6] and in assay [7]. Besides, the molecule was classed as inactive in assay [8].

For the molecule `O=C(OCCCCCCOC(=O)c1ccccc1)c1ccccc1`, the molecule was classed as inactive in assay [1], in assay [2], in assay [3], in assay [4], in assay [6] and in [7]. In assay [8], the result was inactive.

For the molecule `Clc1cc(Cl)c2c(c1)N=C1CCCCCN1C2`, the outcome in [1], in [2], in assay [3], in assay [4], in assay [5] and in assay [6] was inactive. The molecule was classed as inactive in [7] and in assay [8].

As for `COCC(C)OCC(C)OCC(C)O` (stereo not drawn), the molecule was called inactive in [1], in assay [2], in assay [3], in [4], in assay [6] and in [7]. Besides, the molecule was called inactive in assay [8].

Turning to `O=C(O)c1ccccc1-n1cc(C(=O)O)c(=O)c2cc(Nc3c(F)cc(F)cc3Cl)c(Cl)cc21`, the molecule was called inactive in assay [1], in [3], in assay [5], in [6] and in assay [8]. Also, the results for the AC50 in assay [2], in assay [4] and in [7] were 0.00848 µM (active), 15.5 µM (active) and 10.6 µM (active), respectively.

Take `Cc1ncc(CO)c(CO)c1O`: the molecule was called inactive in [1], in [3], in assay [4], in [6] and in [8].

In the case of `CCOC(=O)O[C@H](C)OC(=O)c1ccc2c(c1)cc(C(=O)NC1CCN(C(C)C)CC1)n2Cc1cc(-c2ccc(Cl)s2)on1`, the outcome in assay [1], in assay [2], in [3], in assay [4], in assay [5] and in [6] was inactive. For the same molecule, the molecule was classed as inactive in assay [7] and in assay [8].

Consider `CO[C@H]1/C=C/O[C@@]2(C)Oc3c(C)c(O)c4c(O)c(c(/C=N/N5CCN(C)CC5)c(O)c4c3C2=O)NC(=O)/C(C)=C\C=C\[C@H](C)[C@H](O)[C@@H](C)[C@@H](O)[C@@H](C)[C@H](OC(C)=O)[C@@H]1C`, for which the result in assay [1], in assay [2], in assay [3], in assay [6] and in assay [8] was inactive. For the same molecule, the AC50 in assay [4] was 0.442 µM (active); in assay [7] it was 0.344 µM (active).

Consider `CCO[Si](CCCNC(N)=O)(OCC)OCC`, for which the outcome in assay [1], in assay [2], in assay [3], in assay [4], in [6] and in [7] was inactive. Moreover, in assay [8], the call was inactive.

Consider `CC[C@H](NC(=O)c1cc(F)ccc1NS(=O)(=O)c1cccc2cccnc12)c1ccccc1`, for which the outcome in [1], in [2], in assay [3], in assay [5] and in assay [8] was inactive. For the same molecule, the results for the AC50 in [4], in assay [6] and in assay [7] were 1.34 µM (active), 47.8 µM (active) and 11.7 µM (active), respectively.

Regarding `CN1C(=O)CC[C@H]1c1cccnc1`, the call in assay [1], in assay [2], in assay [3], in [4], in assay [6] and in [7] was inactive. Besides, the result in [8] was inactive.
